An excerpt weighted towards active compounds, which were near 1.2% of everything screened.
RGS8-Gao: RGS8-Galphao binding modulators, primary screen, biochemical, multiplexed bead flow cytometry; Guanine nucleotide-binding protein G(o) subunit alpha (Homo sapiens), P09471; actives lie on both sides; response (percent of control binding), % at 10 µM; 220,000 tested, 0.34% active; in the data active = response below about 60% or above about 140%; inactive = in between;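 note: Galphao activated as the GDP aluminium fluoride complex binding bead-coupled RGS8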
Target sequence (P09471 whole entry, looked up): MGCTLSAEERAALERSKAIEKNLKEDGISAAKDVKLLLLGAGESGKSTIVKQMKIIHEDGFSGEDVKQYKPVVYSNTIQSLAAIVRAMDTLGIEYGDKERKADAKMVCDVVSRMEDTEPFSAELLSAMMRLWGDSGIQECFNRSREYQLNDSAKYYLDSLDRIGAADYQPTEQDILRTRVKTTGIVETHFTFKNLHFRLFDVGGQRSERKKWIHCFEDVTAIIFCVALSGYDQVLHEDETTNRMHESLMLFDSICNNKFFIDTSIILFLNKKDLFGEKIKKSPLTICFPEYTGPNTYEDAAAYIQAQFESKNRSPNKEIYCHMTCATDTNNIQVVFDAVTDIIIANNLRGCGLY
RGS7-Gao reg: RGS7-Galphao binding modulators, primary screen, biochemical, multiplexed bead flow cytometry | 220,000 tested, 0.35% active | Guanine nucleotide-binding protein G(o) subunit alpha (Homo sapiens), P09471 | AID 1439, 2008 | binding response (% of control), % at 10 µM | actives lie on both sides; in the data active = binding response below about 49% or above about 150%; inconclusive = no clear call, values can overlap the other calls; inactive = in between;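 note: fluorescent Galphao held in activated GDP-AlF4 state binding bead-coupled RGS7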
Avidin bead fluor: green autofluorescence of compounds with avidin beads – biophysical, 488/530 nm, flow cytometry, artefact control, profiling panel | fluorescence (KMESF) at 10 µM | AID 1775, 2009 | compound fluorescence 488/530 nm; active compounds read high | 220,000 tested, 0.38% active; in the data active = fluorescence above about 47
RGS16-Gao HTS: modulators of RGS16 binding to Galphao, primary screen, biochemical, human proteins, multiplexed bead flow cytometry. binding response (% of control), % at 10 µM. bead-based flow cytometry RGS16-Galphao binding, fluorescence; actives lie on both sides. 220,000 tested, 0.38% active. AID 1441, 2008. Regulator of G-protein signaling 16 (Homo sapiens) + Guanine nucleotide-binding protein …;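 note: Galphao activated by GDP with aluminum fluoride before binding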
Target sequence (O15492 whole entry, looked up): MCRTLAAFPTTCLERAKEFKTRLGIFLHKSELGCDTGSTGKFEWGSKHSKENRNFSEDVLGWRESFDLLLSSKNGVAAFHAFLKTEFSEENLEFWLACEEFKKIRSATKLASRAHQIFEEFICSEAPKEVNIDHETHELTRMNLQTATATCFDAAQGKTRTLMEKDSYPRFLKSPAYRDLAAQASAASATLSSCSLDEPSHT
Target sequence (P09471 whole entry, looked up): as the sequence (P09471 whole entry, looked up) above
RGS4-Gao reg: modulators of RGS4 binding to Galphao, primary screen, biochemical, multiplexed bead flow cytometry; Guanine nucleotide-binding protein G(o) subunit alpha (Homo sapiens), P09471; actives lie on both sides; AID 1415, 2008; 220,000 tested, 0.33% active; binding response (% of control), % at 10 µM; in the data active = binding response below about 49% or above about 150%; inactive = in between;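 note: fluorescent Galphao activated with aluminum fluoride binding bead-coupled RGS4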
GSH fluor: compound fluorescence on glutathione beads, profiling panel, artefact control, biophysical, 488/530 nm, flow cytometry; GSH beads flow cytometry, compound fluorescence 488/530 nm; active compounds read high; fluorescence (KMESF) at 10 µM; 190,000 tested, 0.25% active; AID 1776, 2009; in the data active = fluorescence above about 89;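 note: glutathione beads carrying GST-tagged Bcl family fusion proteins plus one bare bead set; values are compound well signal with DMSO vehicle wells as background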
RGS4-Gao HTS: modulators of RGS–Galpha-o binding, primary screen, biochemical, multiplexed beads, flow cytometry, RGS4/7/8/16/19; shares compounds with RGS16-Gao HTS; multiplexed bead flow cytometry; RGS4–Galpha-o binding response, % at 10 µM; 1,600 tested, 99% active; AID 1504, 2009;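 note: fluorescently labeled Galpha-o bound to GDP with aluminium fluoride binding biotinylated RGS beads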
Avidin counter: disruption of biotin probe capture by avidin, counter-screen for RGS protein interaction modulators, biochemical, flow cytometry, bead-based. shares compounds with RGS16-Gao HTS. streptavidin beads, fluorescein-biotin binding. inhibition, % at 10 µM. 1,700 tested, under 10 active. AID 1783, 2009;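 active = inhibition above 50%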;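 note: median green fluorescence of gated singlet beads compared with DMSO control wells; 0% = DMSO wells and 100% = complete loss of bead fluorescence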
RGS8-Gao confirm: RGS8-Galphao binding modulators, confirmation, biochemical, multiplexed bead flow cytometry, single concentration; shares compounds with RGS16-Gao HTS; bead-based flow cytometry RGS8-Galphao binding, fluorescence; actives lie on both sides; binding response (% of control), % at 10 µM; 1,700 tested, 3% active; AID 1836, 2009; in the data active = binding response below about 72% or above about 130%; inactive = in between;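 note: Galphao activated as GDP AlF4 complex before binding bead RGS8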
RGS7-Gao confirm: RGS7-Galphao binding modulators, confirmation, biochemical, multiplexed bead flow cytometry, single concentration; AID 1837, 2009; bead-based flow cytometry RGS7-Galphao binding; actives lie on both sides; shares compounds with RGS16-Gao HTS; 1,700 tested, 7.8% active; response (percent of control binding), % at 10 µM; in the data active = response below about 75% or above about 130%; inactive = in between;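 note: fluorescent Galphao activated with GDP and aluminum fluoride binding bead-coupled RGS7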
RGS16-Gao conf: modulators of RGS16-Galphao protein binding, confirmation, biochemical, single concentration, multiplexed bead flow cytometry; response (% of control binding), % at 10 µM; bead-based flow cytometry; actives lie on both sides; shares compounds with RGS16-Gao HTS; AID 1838, 2009; 1,700 tested, 4% active; in the data active = response below about 74% or above about 130%; inactive = in between;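 note: Galphao activated as the GDP aluminium fluoride complex binding bead-coupled RGS16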
RGS4-Gao confirm: modulators of RGS4-Galphao protein binding, confirmation, biochemical, single concentration, multiplexed bead flow cytometry; shares compounds with RGS16-Gao HTS; actives lie on both sides; binding response (% of control), % at 10 µM; 1,700 tested, 4% active; AID 1840, 2009; in the data active = binding response below about 74% or above about 130%; inactive = in between
RGS19-Gao conf: regulators of RGS19-Galphao binding, confirmation, biochemical, single point, multiplexed bead flow cytometry. bead-based flow cytometry RGS19-Galphao binding; actives lie on both sides. response (percent of control binding), % at 10 µM. 1,700 tested, 5% active. AID 1841, 2009. shares compounds with RGS16-Gao HTS; in the data active = response below about 50% or above about 160%; inactive = in between;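 note: 100% = no compound control and 0% = blank background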
Numbers without * were called inactive; ? = inconclusive; . = no result given; [ ] = dose if it differs, or a comment. Unless noted, the rule behind the calls is not given here.

SMILES | RGS8-Gao | RGS7-Gao reg | Avidin bead fluor | RGS16-Gao HTS | RGS4-Gao reg | GSH fluor | RGS4-Gao HTS | Avidin counter | RGS8-Gao confirm | RGS7-Gao confirm | RGS16-Gao conf | RGS4-Gao confirm | RGS19-Gao conf
COc1ccccc1NS(=O)(=O)c1cc(NC(=O)c2ccncc2)ccc1N1CCOCC1 | 76 | 94 | 2 | 22* | 95 | 7 | 95* | -1 | 97 | 102 | 100 | 98 | 87
CCN(CC)CCCNC(=O)C1c2cc(OC)c(OC)cc2C(=O)N(C)C1c1cccs1 (centres undefined) | 153*[activator] | 130 | 12 | 454 | 153*[activator] | 33 | . | -1 | 105 | 98 | 110 | 103 | 103
COCCCNC(=O)C1CCN(C(=O)c2cc3sccc3n2Cc2ccc(F)cc2)CC1 | 100 | 96 | 7 | 98 | 99 | 48 | . | . | . | . | . | . | .
COc1ccc(C2CC2C(C)=O)cc1 (centres undefined) | 99 | ? | 10 | 97 | 97 | 11 | . | . | . | . | . | . | .
Oc1ccc(/C=N/Nc2ncnc3nc[nH]c23)cc1 | 52* | ? | 2 | 33 | 37* | . | . | -2 | 102 | 84 | 95 | 84 | 117
Cc1ccc(OCC(=O)NNC(=O)C(=O)N2CCCC2)c(C)c1 | 138 | 113 | 6 | 244*[activator] | 118 | 20 | 118* | 1 | 101 | 100 | 102 | 99 | 95
CC(CCc1ccccc1)NC(=O)C1CCN(S(=O)(=O)N2CCOCC2)CC1 (centres undefined) | 160*[activator] | 167*[activator] | 11 | 165 | 180*[activator] | 24 | . | 2 | 101 | 97 | 100 | 100 | 99
O=C(CSc1nc2cc(Cl)ccc2s1)Nc1cccc(S(=O)(=O)N2CCOCC2)c1 | 102 | 98 | 14 | 103 | 100 | 19 | . | . | . | . | . | . | .
Cc1ccc(NC(=O)CN2C(=O)S/C(=C\C(=O)Nc3ccc(Cl)cc3)C2=O)cc1 | 79 | 75 | 7 | 8.0* | 79 | 5 | 79* | 2 | 104 | 95 | 105 | 99 | 91
O=c1[nH]c(CN2CCOCC2)nc2ccccc12 | 95 | 93 | 19 | 99 | 94 | 13 | . | . | . | . | . | . | .
Cc1nn(C(C)C(=O)NCCCc2ccccc2)c(=O)c2cc3occc3n12 (centres undefined) | . | 139 | 9 | 167 | 134 | 25 | . | -2 | 93 | 88 | 95 | 93 | 80
O=c1cc(CSc2nnc(COc3ccccc3)n2-c2ccccc2)c2ccccc2[nH]1 | 104 | -15* | -2 | 28 | -76* | 14 | . | -2 | 100 | 91 | 99 | 96 | 91
Cc1ccc([N+](=O)[O-])cc1NC(=O)Cc1ccc(F)cc1 | . | . | . | . | . | 11 | . | 1 | 99 | 102 | 102 | 102 | 99
Cc1cccc(OC(C)C(=O)N(Cc2cccs2)C2CCS(=O)(=O)C2)c1C (centres undefined) | 75 | 78 | 9 | -16* | 69 | 11 | 69* | 0 | 100 | 96 | 97 | 100 | 100
Cc1nc2ccccc2nc(C)c1=NO | 101 | 94 | 8 | 99 | 100 | 13 | . | . | . | . | . | . | .
Nc1nc(C23CC4CC(CC(C4)C2)C3)[nH]c(=O)n1 | 100 | ? | 4 | 102 | 104 | . | . | . | . | . | . | . | .
COc1ccccc1CNC(=O)C(NS(=O)(=O)c1ccc2c(c1)OCCO2)C(C)C (centres undefined) | 74 | 87 | 10 | 15 | 86 | 6 | . | . | . | . | . | . | .
O=C(/C=C/c1ccc(Br)o1)OCc1ccccc1 | . | . | . | . | . | 31 | . | 2 | 103 | 107 | 110 | 105 | 102
COc1cccc(NC(=O)CSc2nnc(CN3CCOCC3)n2C)c1 | 17* | 22* | -1 | 6.3* | 31* | 19 | . | 1 | 103 | 102 | 103 | 102 | 100
CCN1CCN(C(=O)Cn2nc(-c3ccc(Cl)cc3)ccc2=O)CC1 | 101 | 171*[activator] | 40 | 100 | 105 | 25 | 105* | 2 | 104 | 105 | 106 | 104 | 88
CC(C)c1onc(C(=O)N(C)Cc2ccccc2)c1[N+](=O)[O-] | 74 | 87 | 2 | 24* | 89 | 10 | 89* | 4 | 107 | 105 | 113 | 105 | 111
CCC(=O)N1CCN(c2ccc(Cl)cc2NC(=O)c2ccc3c(c2)OCCO3)CC1 | 6.1* | 2.0* | -4 | -0.4* | 0.4* | 42 | . | 2 | 100 | 96 | 99 | 99 | 98
CCOC(=O)c1[nH]c2cc(OC)c(OC)cc2c1NC(=O)CCN1CCSCC1 | 21* | ? | 0 | 9.8* | 17* | . | . | -2 | 95 | 90 | 95 | 95 | 85
Cc1ccc(C(=O)COC(=O)CCCC(=O)Nc2cc(C(F)(F)F)ccc2Cl)cc1C | 26* | 12* | 0 | 11* | 20* | 8 | . | -1 | 100 | 96 | 99 | 99 | 88
COc1ccc(-c2cnnn2-c2ccc(NC(=O)c3ccc(S(=O)(=O)N4CCCCC4)cc3)cc2)cc1 | 25* | 21* | -2 | 14 | 22* | 10 | . | 0 | 100 | 99 | 98 | 99 | 103
